# Laboratory results from ChEMBL document CHEMBL3988442, “University of Dundee, Small-Polar-MMV Screening Library” (2021).
# In all, about 48,000 compounds went through this assay and about 13,000 (27%) showed an effect of 50% or more. Some of the results follow.
# System: Wolbachia pipientis
# Experiment: Anti-Wolbachia Cell-Based Screen
# Type: functional
# Design: scale not given: in the data most compounds retested in dose-response had high values
# Conditions: 5 µM
row,Compound,Percent Effect [%]
1,CC(NC(=O)CCc1nc(C(C)(C)C)no1)c1nnc2n1CCC2 (stereo not drawn),1.388
2,CC(C)CCN1CCC2(CC1)NCc1ccccc1NC2=O,110.4
3,CCCC(=O)NC1CCCN(Cc2cccs2)C1 (stereo not drawn),90.44
4,COC(=O)C1C=CCN1C(=O)c1cc(COc2ccccc2)[nH]n1 (stereo not drawn),114.9
5,Cl.O=C(NCCn1nc(C2CCNC2)c2cccnc21)c1ccccn1 (stereo not drawn),108.3
6,COc1ccccc1CC(=O)NS(C)(=O)=O,-0.264
7,O=C(NCc1ccccc1)N1CCC2(CC(=O)N(c3ccccc3)C2)C1 (stereo not drawn),115.5
8,CCC1CN(CC(=O)N2CCCC2)CCN1CCOC (stereo not drawn),124
9,NC(=O)C1CCN(Cc2ccc(S(=O)(=O)N3CCCC3)o2)CC1,-8.364
10,Cc1ccccc1C(O)CNS(=O)(=O)Cc1cccc(C#N)c1 (stereo not drawn),1.082
11,CN(Cc1nnc(-c2ccco2)o1)Cc1nc2c(s1)CCCC2,-12.52
12,O=C(NCC1(O)CCOC1)NCC1(c2ccccc2Cl)CC1 (stereo not drawn),3.661
13,CC(=O)NCC1CCN(C(=O)c2csc(-c3ccc(C)cc3C)n2)CC1,-1.979
14,CCCc1cc(N2CCCCC2Cn2cc(C)cn2)n2ncnc2n1 (stereo not drawn),-0.9521
15,Cc1cn2c(=O)c(-c3ccnc(N(C)C4CCCCC4)n3)cnc2s1,84.88
16,COC(=O)c1cccc2nc([C@H]3CCN(C4CCN(C)CC4)C3)oc12,-2.242
17,CCN(CC)C1CCN(c2nccc(C3CCCC3)n2)C1 (stereo not drawn),2.281
18,CNC(=O)CC1CC2(CCN(Cc3nccs3)CC2)c2ccccc21.O=C(O)C(F)(F)F (stereo not drawn),-2.085
19,COc1ccc(-c2csc(N)c2C#N)cc1OC,-8.208
20,CCOC(=O)c1cn(CC(O)c2ccccc2OC)nn1 (stereo not drawn),-11.75
21,CCn1c(CN2CCCC2)nnc1C1CCN(Cc2cccnc2)CC1,-3.145
22,CN(C)C(CNCc1nc(-c2ccsc2)no1)c1cccc(F)c1 (stereo not drawn),29.87
23,Fc1ccc(C2(NCc3noc(C4CC4)n3)CCC2)cc1,7.462

row,Compound,Percent Effect [%]
1,CC(C)c1nc(CN(C)C2CCCN(c3cccnn3)C2)no1 (stereo not drawn),109.3
2,CC1(C)CCC(C(=O)N2CCCO2)c2ccccc21 (stereo not drawn),6.18
3,CCOc1nnc(CN(CC)CC(=O)NC(C)(C)C)s1,93.91
4,Cc1ncccc1-c1cc2cccnc2n1CCCNC(=O)C1CC1.Cl,102.7
5,Cn1c(CS(=O)(=O)Cc2cccc(Cl)c2)cc(=O)n(C)c1=O,7.085
6,CCC(CC)C(=O)NC1CCCc2nc(N3CCOCC3)ncc21 (stereo not drawn),97.19
7,O=C(O)C1(Cc2cc(-c3cccc(F)c3)no2)CCOCC1,-9.48
8,CN(C)c1cc(CNC(=O)c2ccc(O)nc2)ccn1,121.2
9,O=S1(=O)CCC(c2nc(-c3cccc(Br)c3)no2)C1 (stereo not drawn),-8.148
10,Cc1cc(C)n(C2CCN(C(=O)CN3C(=O)CSc4ccccc43)C2)n1 (stereo not drawn),-2.821
11,CC(C)n1nc2c(cc1=O)CN(CC(=O)N(C)c1nccs1)CC2,-24.74
12,CCc1ncncc1C(=O)NC1CCc2nc(C)cn2C1 (stereo not drawn),106.8
13,CN(C)C(=O)c1cccc(NC(=O)CN2CCCCC2C2OCCO2)c1 (stereo not drawn),-9.797
14,CC(=O)NCc1nnc2n1CCN(Cc1cccs1)C2.O=C(O)C(F)(F)F,-7.249
15,CCCN(C(=O)c1cnns1)C1CCCN(Cc2ccccc2)C1 (stereo not drawn),20.84
16,CCCNc1ncc(CN2CCN(C)C(=O)C2C)cn1 (stereo not drawn),-4.636
17,CCN(C)C(=O)[C@H]1C[C@@](CC(C)C)(C(=O)OC)N(C)[C@H]1c1cccnc1,5.067
18,COCC(=O)N1CCCC1c1cccc(C)c1C (stereo not drawn),4.955
19,COCc1nc(C(=O)NS(=O)(=O)c2ccc(C)c(C)c2)cs1,-2.372
20,CN1[C@H](CN2CCCC2)C[C@@H]2CN(Cc3ccoc3)CC[C@@H]21.O=C(O)C(F)(F)F.O=C(O)C(F)(F)F.O=C(O)C(F)(F)F,3.946
21,O=C(Cc1ccc(F)cc1)NCc1ccc(C(=O)O)o1,-2.994
22,CSc1ccsc1C(=O)NC(Cc1ccccc1)C(N)=O (stereo not drawn),-23.55
23,O=C(CN1C(=O)CCC1=O)N1Cc2cncnc2C1,12.03

row,Compound,Percent Effect [%]
1,Cc1ccc2nc(C)c(C)c(C(=O)N3CCN(c4nccs4)CC3)c2c1,-13.27
2,O=C(O)C(F)(F)F.O=C(O)C(F)(F)F.O=C(O)C(F)(F)F.c1cncc(COCc2cncc3c2CCN(Cc2ccoc2)C3)c1,108.7
3,CC1CCc2nc(NC(=O)CN(C)C(=O)c3ccco3)sc2C1 (stereo not drawn),6.016
4,O=C(C1CC1)N1CC[C@H](c2nnc(-c3ccccc3F)o2)C1,-4.544
5,CN(CC(=O)N1CCc2[nH]c3ccc(F)cc3c2C1)CC1OCCO1,90.48
6,COCC(C)(C)NC(=O)CC(c1ccccc1)C(F)(F)F (stereo not drawn),0.4415
7,OCc1ccc(-c2c(-c3ccccc3)ncn2CCN2CCOCC2)o1,6.374
8,Cc1cnn(CC2CCCN2C(=O)c2ccc3nnc(C)n3c2)c1 (stereo not drawn),-11.91
9,Nc1nc(N)c2c(n1)OC1(CCN(C(=O)CC3CCCCN3)CC1)C2 (stereo not drawn),102.3
10,CCC(=O)N1CCN(C(=O)c2ccc(COC)o2)[C@H]2CS(=O)(=O)C[C@H]21,2.835
11,Cc1nc2cc(C(=O)N(CCC#N)CC3CCCO3)ccc2[nH]1 (stereo not drawn),103.2
12,Cc1noc(CCCc2nc(C3CCOC3)no2)n1 (stereo not drawn),78.93
13,COCCOCC(=O)N1CCC(O)(c2ccc3nc(C)ccc3c2)CC1,1.515
14,c1ccc(-c2nc(CN3CCOC(Cn4cccn4)C3)no2)cc1 (stereo not drawn),-5.165
15,CCS(=O)(=O)N1CCc2c(cccc2NCc2ncc[nH]2)C1,-10.34
16,Cc1ccccc1N1CCCN(C(=O)c2cn(C)c3ccccc23)CC1,5.002
17,O=C(c1nc(-c2ccc3cc[nH]c3c2)no1)N1CCCC1,5.655
18,CCCNC(=O)CN1CCCC1c1nc(Cc2ccc(F)cc2)no1 (stereo not drawn),-9.393
19,O=C(N[C@@H]1CN(Cc2ccsc2)[C@@H]2CCCO[C@@H]21)C1CC1,-8.929
20,CCNc1ncc(CN2C[C@@H](CN3CCC(CO)CC3)[C@@H](CO)C2)cn1,12.05
21,N#Cc1c(C2CCOC2)cc(-c2ccc(N3CCCCC3)cc2)nc1N (stereo not drawn),2.752
22,COc1ccccc1CNC(=O)C1=NN(c2ccc(C)cc2)C(=O)CN1,1.348
